Measured values published in PubChem BioAssay (NCI).
The panel holds about 83,000 compounds, 20% with a hit somewhere; the sample as a whole holds those more often.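 In brief: 96-well plates, 48 h treatment, single concentration, percent growth endpoint.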 Values without a mark were called inactive. Active and inactive are the calls of the source. Rule for the calls: active = growth percent below 10; inactive = the rest.

Assays:
Experiment in all cases: NCI-60 one-dose screen, 48 h (100 = growth as untreated, 0 = no growth, -100 = all killed)
Settings in all cases: 10 µM unless noted
SK-MEL-2 melanoma = tested on: SK-MEL-2 melanoma
EKVX NSCLC = tested on: EKVX NSCLC
SN12C renal = tested on: SN12C renal
UO-31 renal = tested on: UO-31 renal
TK-10 renal = tested on: TK-10 renal
ACHN renal = tested on: ACHN renal
CAKI-1 renal = tested on: CAKI-1 renal
A498 renal = tested on: A498 renal
MOLT-4 leukemia = tested on: MOLT-4 leukemia
SR leukemia = tested on: SR leukemia
RPMI-8226 leukemia = tested on: RPMI-8226 leukemia
OVCAR-8 ovarian = tested on: OVCAR-8 ovarian
OVCAR-5 ovarian = tested on: OVCAR-5 ovarian
OVCAR-4 ovarian = tested on: OVCAR-4 ovarian
SK-OV-3 ovarian = tested on: SK-OV-3 ovarian
IGROV1 ovarian = tested on: IGROV1 ovarian
OVCAR-3 ovarian = tested on: OVCAR-3 ovarian
HS 578T breast = tested on: HS 578T breast
NCI/ADR-RES ovarian = tested on: NCI/ADR-RES ovarian
CCRF-CEM leukemia = tested on: CCRF-CEM leukemia

SMILES	growth (SK-MEL-2 melanoma)	growth (EKVX NSCLC)	growth (SN12C renal)	growth (UO-31 renal)	growth (TK-10 renal)	growth (ACHN renal)	growth (CAKI-1 renal)	growth (A498 renal)	growth (MOLT-4 leukemia)	growth (SR leukemia)	growth (RPMI-8226 leukemia)	growth (OVCAR-8 ovarian)	growth (OVCAR-5 ovarian)	growth (OVCAR-4 ovarian)	growth (SK-OV-3 ovarian)	growth (IGROV1 ovarian)	growth (OVCAR-3 ovarian)	growth (HS 578T breast)	growth (NCI/ADR-RES ovarian)	growth (CCRF-CEM leukemia)
CN1CCN(Cc2ccc(NC(=O)c3[nH]ncc3Nc3ncnc4[nH]ccc34)cc2)CC1	-12.3% (active)	13%	13.3%	3.55% (active)	-61.8% (active)	5.97% (active)	-1.63% (active)	-59% (active)	-20.9% (active)	-17% (active)	-10.4% (active)	6.62% (active)	11.6%	-21.7% (active)	18.5%	16.4%	-57.6% (active)	-3.22% (active)	71.2%	
Cc1[nH]n(-c2ccccc2)c2nc3nncc3c(-c3ccc(Cl)cc3)c12	123%	97%	93.1%	96.6%	112%	104%	90.3%	102%	101%			89.8%	99.1%	107%	105%	124%	121%	110%	93.6%	89.7%
COC1/C=C\OC2(C)Oc3c(C)c(O)c4c(O)c(c(CN(C)CCO)c(O)c4c3C2=O)NC(=O)/C(C)=C\C=C/C(C)C(O)C(C)C(O)C(C)C(OC(C)=O)C1C (stereo not drawn)	105%	95.1%	105%	80.3%	114%	103%	68.5%	115%	112%	91.2%	86.4%	90.7%	91.7%	84.5%	96.6%	95.9%	111%	104%	103%	
Oc1ccccc1N=Cc1c(O)ccc2ccccc12	62.4%	63.2%	65.3%	57%	119%	59.3%	47.6%	64.8%	37.1%	37.5%	26.5%	97.8%	87.3%	74.8%	84.6%		64.2%	64.9%	56.8%	
CCCCCCCCCCCCCCCC(=O)OCC1OC(n2cnc3c(=S)nc(N)[nH]c32)C(OC(=O)CCCCCCCCCCCCCCC)C1OC(=O)CCCCCCCCCCCCCCC (stereo not drawn)	54.7%	48.6%	84.2%	50%	35.7%	75%	49.4%	116%	-24% (active)	11.4%	30.1%	55.8%	52.1%	78.3%	20.8%	77.1%	50%	119%	39.4%	
O=C(CO[N+](=O)[O-])Nc1ccc(C(=O)/C=C/c2ccc(Cl)cc2)cc1	81.7%	67.9%	46.8%	32%	45.7%	62.3%	74.9%	103%			-14.2% (active)	27.2%	66.9%	76.1%	89.3%	-26% (active)	0.332% (active)	89.7%	29.9%	20.1%
COc1ccc(-c2cn3c(-c4ccc(OC)cc4)cnc3c(Oc3ccc4c(C)cc(=O)oc4c3)n2)cc1	49.4%	50.2%	24.5%	75%	35.7%	58.1%	71.7%	52.4%			63.7%	26.3%	88%	-18.6% (active)	90.6%	70.6%	46.6%	57.6%	29.9%	93.2%
COc1ccc(C2c3ccc4ccccc4c3Oc3ncnc(N)c32)cc1 (stereo not drawn)	71.9%	45.9%	96%	55.9%	113%	81.3%	50%	75.2%	83.4%	46%	86%	92.8%	97.9%	89%	62.1%	64.3%	88%	82.2%	74.7%	
C[C@H](CCC(=O)O)[C@H]1CC[C@H]2[C@@H]3CC[C@@H]4/C(=C\c5ccco5)C(=O)/C(=C\c5ccco5)C[C@]4(C)[C@H]3CC[C@]12C	73.2%	79.1%	56.3%	49.6%	109%	46.6%	55.6%	115%	0.809% (active)		3.68% (active)	70.6%	113%	80%	121%		24.6%	69.3%	80%	0.613% (active)
C=C1C(=O)O[C@H]2[C@H]1CC/C(Cn1cc(Cn3ccc4cc(Cl)ccc43)nn1)=C\CC[C@@]1(C)O[C@@H]21	18.1%	42.4%	19.4%	-100% (active)	-24.7% (active)	-97.8% (active)	3.92% (active)	45%	-22.1% (active)	-27% (active)	-42.3% (active)	-38.8% (active)	69.5%	14.3%	85.9%	2.27% (active)	-91.2% (active)	52.1%	50.6%	
O=C1NC(=O)C(CC(=O)n2c(-c3ccccc3)nc3ccccc32)C(=O)N1	101%	93.6%	99.5%	79.6%	116%	101%	90.5%	63.6%	108%		101%	101%	103%	103%	98.3%		106%	102%	103%	104%
CCCNc1nc(SC)nc(-c2cccc(N)c2)c1C#N	111%	82.6%	90.1%	76.8%	150%	97.7%	73%	72.4%	101%		103%	99.1%	101%	92.4%	93.7%	92.2%	110%	93.1%	101%	108%
C=C1C(=O)O[C@H]2[C@H]1CC/C(Cn1cc(Cn3ccc4ccccc43)nn1)=C\CC[C@@]1(C)O[C@@H]21	61.5%	58.6%	39.8%	-77.2% (active)	16.8%	-52.9% (active)	18.3%	74.3%	-8.31% (active)	-18.4% (active)	-34.6% (active)	11%	71.5%	45.4%	101%	47.8%	-59.7% (active)	69.4%	77.9%	
CCN(CC)Cc1cc(Nc2c3ccccc3nc3cc(Cl)ccc23)ccc1O	-74.2% (active)	-55.1% (active)	-36.9% (active)	-72.9% (active)	-65.6% (active)	-97.3% (active)	-75% (active)	-61.4% (active)	-28.9% (active)	-37.1% (active)	-21.1% (active)	-60.1% (active)	-15.3% (active)	-97.8% (active)	-2.76% (active)	2.96% (active)	-92.2% (active)	-30.9% (active)	-38.5% (active)	
COc1ccc(Cl)cc1Nc1nc(C(F)(F)F)ccc1C(=O)N/N=C/c1cccnc1	39%	48.5%	62.7%	41.5%	49%	36.7%	43.2%	40.8%	2% (active)	25.1%	32.5%	42%	57%	29.7%	53.9%	40.3%	29.3%	59.6%	41.8%	
O=C(COc1cccc(/C=C2/Oc3ccccc3C2=O)c1)Nc1nccs1	-32.2% (active)	74.7%	70.3%	-53.2% (active)	83.7%	112%	37%	93.9%	28.4%	-53.8% (active)	-53.2% (active)	61.8%	86.6%	87.5%	266%	-35% (active)	220%	88.6%	83.3%	
